Test results reported in PMC4336329 (PLoS ONE, 2015).
About 14,000 (4.5%) of roughly 310,000 compounds showed an effect of 50% or more. Effects have a minus sign here. For the sample, strong results were picked, then their nearest neighbours and some compounds at random.

Target: human ether-à-go-go-related gene (hERG) potassium channel (human, UniProt Q12809)
Assay: primary screen, population patch clamp on CHO cells stably expressing hERG; higher = less effect of the substance
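Also: peak tail current of the secondary pulse compared with the same well before compound.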

Chain of human ether-à-go-go-related gene (hERG) potassium channel (Q12809 whole entry, looked up): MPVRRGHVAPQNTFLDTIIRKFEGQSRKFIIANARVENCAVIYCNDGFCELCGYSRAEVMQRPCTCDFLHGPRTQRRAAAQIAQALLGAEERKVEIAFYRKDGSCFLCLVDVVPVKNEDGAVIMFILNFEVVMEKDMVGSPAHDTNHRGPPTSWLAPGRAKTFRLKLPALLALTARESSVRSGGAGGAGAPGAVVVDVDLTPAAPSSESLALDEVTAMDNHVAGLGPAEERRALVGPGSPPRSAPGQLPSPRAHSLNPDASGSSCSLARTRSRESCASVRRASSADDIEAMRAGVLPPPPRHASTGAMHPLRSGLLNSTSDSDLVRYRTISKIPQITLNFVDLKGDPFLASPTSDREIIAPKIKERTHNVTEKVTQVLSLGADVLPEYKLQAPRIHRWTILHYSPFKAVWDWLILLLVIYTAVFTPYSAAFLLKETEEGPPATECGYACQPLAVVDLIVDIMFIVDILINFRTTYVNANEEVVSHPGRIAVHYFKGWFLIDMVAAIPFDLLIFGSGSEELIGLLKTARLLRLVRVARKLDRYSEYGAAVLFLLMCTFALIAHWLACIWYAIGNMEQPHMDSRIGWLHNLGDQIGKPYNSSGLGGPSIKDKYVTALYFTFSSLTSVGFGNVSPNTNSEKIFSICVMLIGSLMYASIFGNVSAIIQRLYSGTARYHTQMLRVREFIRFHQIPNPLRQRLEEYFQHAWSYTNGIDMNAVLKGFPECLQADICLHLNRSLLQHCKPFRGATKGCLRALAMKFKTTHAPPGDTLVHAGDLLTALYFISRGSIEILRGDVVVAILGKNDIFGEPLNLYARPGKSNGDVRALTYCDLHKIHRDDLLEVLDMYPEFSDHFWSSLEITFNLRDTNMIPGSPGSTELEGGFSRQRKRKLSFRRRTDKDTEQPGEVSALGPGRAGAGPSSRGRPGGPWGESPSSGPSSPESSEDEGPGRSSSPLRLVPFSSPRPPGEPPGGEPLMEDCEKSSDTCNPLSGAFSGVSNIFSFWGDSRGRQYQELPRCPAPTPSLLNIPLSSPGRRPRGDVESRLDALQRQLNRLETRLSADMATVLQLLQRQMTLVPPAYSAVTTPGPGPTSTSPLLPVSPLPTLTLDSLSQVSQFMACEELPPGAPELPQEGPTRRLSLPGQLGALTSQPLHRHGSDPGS

First: O=C(COC(=O)Cc1cn2ccsc2n1)Nc1nc2ccccc2s1
Second: Cc1nc2c3ccccc3nc(NNC(=O)CCC(=O)N3CCN(c4ccccc4F)CC3)n2n1
The “hERG current change (%, negative = inhibition) at 10uM” value of the first is higher: 8.88% for the first, -40.3% for the second.

Compared with `CCOCCCNC(=O)C1CCN(c2cc(C)nc3c(-c4ccc(OC)c(OC)c4)c(C)nn23)CC1`, `COc1cc(C)ccc1OCCOCCOc1cccc2ccc(C)nc12.O=C(O)C(=O)O` is lower in “hERG current change (%, negative = inhibition) at 10uM” value: -7.5% for the first, -29.3% for the second.

Compared with `C=CCc1ccc(OCCOCCOc2cccc3ccc(C)nc23)c(OC)c1.O=C(O)C(=O)O`, `C=CCc1ccc(OCCOc2cccc3ccc(C)nc23)c(OC)c1.O=C(O)C(=O)O` is higher in “hERG current change (%, negative = inhibition) at 10uM” value: -61.6% for the first, -6.6% for the second.

Going from `CCOC(=O)c1[nH]c(C)c(C(=O)N2CCc3c([nH]c4ccccc34)C2c2ccccn2)c1C` (stereo not shown) to `O=C(c1c[nH]c2ccccc12)C(O)C(c1ccccc1)N1CCOCC1` (stereo not shown), the “hERG current change (%, negative = inhibition) at 10uM” value falls from -0.347% to -0.703%.

Compared with `CCC(O)CNc1nc(SC)nc2sc3c(c12)CCN(C)C3` (stereo not shown), `CSc1nc(NCCCN(C)C)c2c3c(sc2n1)CN(C)CC3` is higher in “hERG current change (%, negative = inhibition) at 10uM” value: 0.847% for the first, 1.56% for the second.

Going from `CSc1nc(NCc2ccccc2)c2c3c(sc2n1)CN(C)CC3` to `CSc1nc(NCc2ccco2)c2c3c(sc2n1)CN(C)CC3`, the “hERG current change (%, negative = inhibition) at 10uM” value rises from -78% to -75%.

Compared with `CCN(CC)CCCNc1nc(SC)nc2sc3c(c12)CCN(C)C3`, `CSc1nc(SCC(=O)NCc2ccco2)c2c3c(sc2n1)CN(C)CC3` is lower in “hERG current change (%, negative = inhibition) at 10uM” value: 11% for the first, -0.986% for the second.

Going from `Cc1ccc(CN2CC(C(=O)O)CC2=O)cc1` (stereo not shown) to `Cc1ccc(Cn2c(SC3CCOC3=O)nc3ccccc3c2=O)cc1` (stereo not shown), the “hERG current change (%, negative = inhibition) at 10uM” value falls from 6.55% to -42.9%.

First: CCOc1ccc(NC(=O)C(CC(=O)O)Cc2ccc(Br)cc2)cc1 (stereo not shown)
Second: CCOc1ccc(NC(=O)C2CCCN(C(=O)Nc3ccccc3)C2)cc1 (stereo not shown)
The “hERG current change (%, negative = inhibition) at 10uM” value of the first is higher: 11.1% for the first, 2.35% for the second.

Compared with `COc1ccc(C(=O)Oc2cccc(/C=N/NC(N)=S)c2)cc1`, `COc1ccc(C(=O)N2CCC(C(=O)Nc3ccc4c(c3)OCO4)CC2)cc1` is lower in “hERG current change (%, negative = inhibition) at 10uM” value: 11.7% for the first, -79.9% for the second.

Compared with `Cc1ccc(NC(=S)N(CCCN2CCC(C)CC2)Cc2ccco2)cc1C`, `Cc1ccc(NC(=S)N(CCCN2CCCC(C)C2)Cc2ccco2)cc1C` (stereo not shown) is lower in “hERG current change (%, negative = inhibition) at 10uM” value: -70.3% for the first, -76.2% for the second.

Compared with `Cc1ccc(NC(=S)N(CCCN2CCC(C)CC2)Cc2ccco2)cc1`, `Cc1ccc(NC(=S)N(CCCN2CCOCC2)Cc2ccco2)cc1` is higher in “hERG current change (%, negative = inhibition) at 10uM” value: -72% for the first, 4.36% for the second.

First: Cc1ccc(NC(=S)N(CCCN2CCOCC2)Cc2ccco2)cc1C
Second: Cc1ccccc1NC(=S)N(CCCN1CCC(C)CC1)Cc1ccco1
The “hERG current change (%, negative = inhibition) at 10uM” value of the first is higher: -31.9% for the first, -47.9% for the second.

Compared with `Cc1ccc2[nH]c(=O)c(CN(Cc3ccco3)C(=O)c3ccncc3)cc2c1`, `Cc1ccc2[nH]c(=O)c(CN(Cc3ccco3)C(=O)N3CCOCC3)cc2c1` is higher in “hERG current change (%, negative = inhibition) at 10uM” value: -43.4% for the first, -0.449% for the second.

Compared with `Cc1ccc2[nH]c(=O)c(CN(Cc3ccco3)C(=O)CN3CCCC(C)C3)cc2c1` (stereo not shown), `Cc1ccccc1C(=O)N1CCC(C(=O)Nc2ccc3c(c2)OCO3)CC1` is higher in “hERG current change (%, negative = inhibition) at 10uM” value: -57% for the first, 3.97% for the second.

Compared with `CSC1=N/C(=C\c2c(F)cccc2Cl)C(=O)S1`, `CSc1nc2ccccc2c(=O)n1Cc1ccc(F)cc1` is higher in “hERG current change (%, negative = inhibition) at 10uM” value: -17.5% for the first, 15.4% for the second.

First: CC(=O)Nc1ccc(NC(=O)CSc2nnc(C)n2-c2ccccc2)cc1
Second: O=C1OCCC1Sc1nnc(-c2ccccc2Cl)n1Cc1ccccc1 (stereo not shown)
The “hERG current change (%, negative = inhibition) at 10uM” value of the first is higher: 26.1% for the first, 2.19% for the second.

First: CCOC(=O)C1C(=O)OC2(CCOC(C)(C)C2)C1C(=O)OCC (stereo not shown)
Second: COc1ccc(C2C(C(=O)c3ccco3)=C(O)C(=O)N2CC2CCCO2)cc1OC (stereo not shown)
The “hERG current change (%, negative = inhibition) at 10uM” value of the first is lower: 5.89% for the first, 24.1% for the second.

Compared with `COc1ccc(N(CC(=O)NCc2ccccc2Cl)S(=O)(=O)c2c(C)n[nH]c2C)cc1`, `O=C1OCCC1Sc1nc2ccccc2c(=O)n1Cc1ccc(F)cc1` (stereo not shown) is lower in “hERG current change (%, negative = inhibition) at 10uM” value: 2.87% for the first, -75.5% for the second.

Going from `O=C(Nc1ccc2c(c1)OCO2)C1CCCCC1` to `CS(=O)(=O)N1CCC(C(=O)Nc2ccc3c(c2)OCO3)CC1`, the “hERG current change (%, negative = inhibition) at 10uM” value falls from 0.102% to -7.81%.

Compared with `O=C(Nc1ccc2c(c1)OCO2)C1CCN(C(=O)c2ccc(Cl)cc2)CC1`, `O=C(Nc1ccc2c(c1)OCCO2)C1CCN(C(=O)c2ccc(Cl)cc2)CC1` is higher in “hERG current change (%, negative = inhibition) at 10uM” value: -73.5% for the first, -12.5% for the second.

Going from `O=C(Nc1ccc2c(c1)OCCO2)C1CCN(C(=O)c2ccc(F)cc2)CC1` to `O=C(Nc1ccc2c(c1)OCCO2)C1CCN(C(=O)c2ccc(Br)cc2)CC1`, the “hERG current change (%, negative = inhibition) at 10uM” value falls from 3.73% to -52.7%.

Compared with `O=C(Nc1ccc2c(c1)OCCO2)C1CCN(C(=O)c2ccccc2)CC1`, `COc1ccc(C(=O)N2CCC(C(=O)Nc3ccc4c(c3)OCCO4)CC2)cc1` is lower in “hERG current change (%, negative = inhibition) at 10uM” value: 5.84% for the first, -44.2% for the second.

First: COc1cc(OC)cc(C(=O)N2CCC(C(=O)Nc3ccc4c(c3)OCCO4)CC2)c1
Second: O=C(Nc1ccc2c(c1)OCO2)C1CCN(C(=O)c2ccc(Br)cc2)CC1
The “hERG current change (%, negative = inhibition) at 10uM” value of the first is higher: 2.48% for the first, -70.5% for the second.

Compared with `Cn1c(=O)n(CCCOc2ccc(Br)cc2)c2ccccc21`, `O=C1OCCC1Sc1nc2ccccc2n1Cc1ccccc1` (stereo not shown) is lower in “hERG current change (%, negative = inhibition) at 10uM” value: -3.96% for the first, -46.3% for the second.

First: O=C(CCN1c2ccccc2Sc2ccccc21)OCc1nnc(-c2ccccc2)o1
Second: O=C1OCCC1Sc1nc2ccccc2c(=O)n1Cc1ccccc1 (stereo not shown)
The “hERG current change (%, negative = inhibition) at 10uM” value of the first is higher: 5.92% for the first, -82.4% for the second.

Going from `O=S1(=O)CCOC[C@H](Cc2ccccc2)N1Cc1ccccc1` to `O=C1OCCC1Sc1nc2cc(Cl)ccc2n1Cc1ccccc1` (stereo not shown), the “hERG current change (%, negative = inhibition) at 10uM” value falls from -37.8% to -63.9%.

First: Cc1cc(C)n(C(C)CC(=O)Nc2ccc3c(c2)OCO3)n1 (stereo not shown)
Second: COc1cc(OC)c(NC(=O)c2ccco2)cc1Cl
The “hERG current change (%, negative = inhibition) at 10uM” value of the first is higher: 10.2% for the first, -14.3% for the second.

Compared with `O=C1OCCC1Sc1nc2ccccc2c(=O)n1-c1ccc(F)cc1` (stereo not shown), `COCCn1c(SC2CCOC2=O)nc2ccccc2c1=O` (stereo not shown) is lower in “hERG current change (%, negative = inhibition) at 10uM” value: 8.7% for the first, -31% for the second.
